Where “and” joins values, the source holds several entries; their conditions need not be identical. Identical values can stand only once.
Test system: H9c2
Assay: protection of cardiomyocytes from stress damage, SAR follow-up, cell-based, panel, H9c2 and HL-1, ATP luminescence, set 2 (AID 651871);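 further: cells exposed to stressor for 2 h before ATP readout; reference of the scale not given here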
Conditions: H9c2/HL-1 cardiomyocytes, H2O2 oxidative stress; with H2O2, run 1, at 79 µM (top of the series)

Structure (SMILES) | activity (protection/inhibition)
COc1ccc2c(c1OC)C(=O)N1c3ccccc3C(=O)N(Cc3cccc(Cl)c3Cl)C21 (centres undefined) | 62.2% and 104% and 61.7%
COc1ccc2nc(-c3cc(OC)c(OC)c(OC)c3)cc(C(=O)NCC(=O)Nc3ccc(C(C)=O)cc3)c2c1 | 92.2% and 97.6%
CCOC(=O)c1cccc(NC(=O)CNC(=O)c2cc(-c3cc(OC)c(OC)c(OC)c3)nc3ccccc23)c1 | 77.6%
COc1cc(-c2cc(C(=O)Nc3cccc(C(=O)NCc4ccccc4)c3)c3ccccc3n2)cc(OC)c1OC | 83.5%

— PubChem BioAssay AID651871 (Sanford-Burnham Center for Chemical Genomics, 2012)
